According to PubChem BioAssay AID1159580 (chemical genetic matrix, 2015):
Where “and” joins values, the source holds several entries; their conditions need not be identical. Equal entries are not always repeated. About 2,000 (36%) of roughly 5,500 compounds were called active. Inconclusive results (about 18%) are left out. Rule as the data show it: active = normalized growth mostly below about 0.91 (no sharp cut-off); inconclusive = no clear call, values can overlap the other calls; inactive = mostly above about 0.92. Some of the results follow.

Test: chemical genetic growth profiling, strain panel (AID 1159580);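 also: tested at 20 µM; growth read once vehicle control cultures reached saturation at 30 °C; 1 = growth at the plate median or of vehicle wells; lower values mean less growth of the strain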
Details: S. cerevisiae deletion strains, growth OD

Measured: normalized growth

CC1(C)S[C@@H]2[C@H](NC(=O)Cc3ccccc3)C(=O)N2[C@H]1C(=O)O
inactive: locus YAL021C, strain ccr4, active compounds read low 1.03 | locus YAL026C, strain drs2, active compounds read low 1.04 | locus YAL030W, strain snc1, active compounds read low 1.03 | locus YBL061C, strain skt5, active compounds read low 1.04 | locus YBR009C, strain hhf1, active compounds read low 1.03 | locus YBR021W, strain FUR4, active compounds read low 1.01 | locus YBR023C, strain chs3, active compounds read low 1.04 | locus YBR171W, strain sec66, active compounds read low 1.04 | locus YBR229C, strain ROT2, active compounds read low 1 | locus YBR231C, strain swc5, active compounds read low 1.02 | locus YBR279W, strain paf1, active compounds read low 1.02 | locus YCL011C, strain gbp2, active compounds read low 1.04 | locus YCL016C, strain dcc1, active compounds read low 1.03 | locus YCL029C, strain bik1, active compounds read low 1.02 | locus YCL061C, strain MRC1, active compounds read low 1.02 | locus YCL069W, strain vba3, active compounds read low 1.04 | locus YCR088W, strain abp1, active compounds read low 1.03 | locus YDL005C, strain med2, active compounds read low 1.02 | locus YDL035C, strain GPR1, active compounds read low 1.01 | locus YDL040C, strain nat1, active compounds read low 1.03 | locus YDL074C, strain BRE1, active compounds read low 1.01 | locus YDL101C, strain DUN1, active compounds read low 1.01 | locus YDL134C, strain PPH21, active compounds read low 1 | locus YDL185W, strain tfp1, active compounds read low 1 | locus YDL192W, strain arf1, active compounds read low 1.02 | locus YDR001C, strain nth1, active compounds read low 1.01 | locus YDR069C, strain doa4, active compounds read low 1 | locus YDR101C, strain arx1, active compounds read low 1.02 | locus YDR137W, strain rgp1, active compounds read low 1.03 | locus YDR150W, strain NUM1, active compounds read low 1 | locus YDR159W, strain sac3, active compounds read low 1.02 | locus YDR162C, strain NBP2, active compounds read low 1.01 | locus YDR195W, strain ref2 1.01 | locus YDR297W, strain sur2, active compounds read low 1.01 | locus YDR318W, strain mcm21, active compounds read low 1.02 | locus YDR334W, strain swr1, active compounds read low 1.04 | locus YDR335W, strain msn5, active compounds read low 1.03 | locus YDR388W, active compounds read low 1.02 | locus YDR392W, strain spt3, active compounds read low 0.994 | locus YDR502C, strain sam2, active compounds read low 1.02 | locus YEL003W, strain gim4, active compounds read low 1.03 | locus YEL037C, strain rad23, active compounds read low 1.03 | locus YEL061C, strain CIN8 (second series), active compounds read low 1.02 | locus YEL061C, strain CIN8, active compounds read low 1 | locus YER015W, strain faa2, active compounds read low 1.03 | locus YER016W, strain bim1, active compounds read low 1.02 | locus YER110C, active compounds read low 1.03 | locus YER111C, strain swi4, active compounds read low 1.01 | locus YER155C, strain BEM2 (second series), active compounds read low 1.03 | locus YER155C, strain BEM2, active compounds read low 0.999 | locus YER167W, strain BCK2, active compounds read low 1 | locus YFR010W, strain ubp6, active compounds read low 1.03 | locus YGL078C, strain dbp3, active compounds read low 1.01 | locus YGL086W, strain mad1, active compounds read low 1.01 | locus YGL167C, strain pmr1, active compounds read low 1.04 | locus YGL173C, strain kem1, active compounds read low 1.05 | locus YGL227W, strain vid30, active compounds read low 1.05 | locus YGL240W, strain doc1, active compounds read low 0.993 | locus YGL248W, strain PDE1, active compounds read low 1.01 | locus YGL253W, strain hxk2, active compounds read low 1.04 | locus YGR078C, strain PAC10, active compounds read low 1.01 | locus YGR135W, strain pre9, active compounds read low 1.02 | locus YGR252W, strain gcn5, active compounds read low 0.994 | locus YHR013C, strain ard1, active compounds read low 1.03 | locus YHR027C, strain rpn1, active compounds read low 1.01 | locus YHR030C, strain SLT2, active compounds read low 1.01 and 0.977 | locus YHR079C, strain IRE1 (second series), active compounds read low 1.03 | locus YHR079C, strain IRE1, active compounds read low 0.981 | locus YHR094C, strain hxt1, active compounds read low 1.02 | locus YHR129C, strain ARP1, active compounds read low 0.999 | locus YHR142W, strain chs7, active compounds read low 1.06 | locus YHR200W, strain rpn10, active compounds read low 1.02 | locus YIL066C, strain RNR3, active compounds read low 1 | locus YIL073C, strain SPO22, active compounds read low 1.05 | locus YIL125W, strain kgd1, active compounds read low 1.01 | locus YIR030C, strain dcg1, active compounds read low 1.02 | locus YJL092W, strain hpr5, active compounds read low 1.03 | locus YJL095W, strain BCK1 (second series), active compounds read low 1.02 | locus YJL095W, strain BCK1, active compounds read low 1 and 0.971 | locus YJL115W, strain asf1, active compounds read low 1.03 | locus YJL129C, strain trk1, active compounds read low 1.05 | locus YJL134W, strain LCB3, active compounds read low 1.01 | locus YJL154C, strain vps35, active compounds read low 1.03 | locus YJL164C, strain tpk1, active compounds read low 1.04 | locus YJL166W, strain qcr8, active compounds read low 1.01 | locus YJL168C, strain set2, active compounds read low 1.02 | locus YJL187C, strain SWE1 (second series), active compounds read low 1 | locus YJR043C, strain POL32, active compounds read low 1
